E-sel TNF inh – blocks E-selectin expression induced by TNF alpha | HUVEC TNFa-induced E-selectin immunofluorescence, high content | inhibition, % at 2 µM | 0.71% of 120,000 active | AID 1246;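 active means inhibition above the batch mean plus 3 SD, and confirmed as a hit on visual image review, cut at about 43% in these data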;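 further: 0% = TNF-stimulated DMSO wells and 100% = unstimulated control wells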
TNFa cytotox – toxic to HUVEC cells under TNF alpha stimulation; HUVEC TNFalpha-stimulated, Hoechst cell count, imaging; cell count reduction, % at 2 µM; 0.17% of 93,000 active; AID 848;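 active means cell count reduction exceeding the screen mean by over 5 SD, scaled to untreated wells per plate, cut at about 78% in these data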;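 further: cells counted after 24 h of TNF alpha exposure following the 1 h pretreatment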
VCAM1 TNFa inh – reduces TNF alpha induced VCAM1 expression in HUVEC. inhibition, % at 2 µM. 0.48% of 95,000 active. AID 802. HUVEC TNFa-induced VCAM-1 immunofluorescence, high-content imaging;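 active means inhibition above the batch mean plus 3 SD, with images confirmed as a hit by eye, cut at about 37% in these data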;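 further: 0% = TNF-stimulated DMSO wells and 100% = unstimulated control wells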
cytoskel mod – alters cytoskeleton assembly in HUVEC cells | HUVEC TNFa F-actin phalloidin imaging, high content | inhibition, % at 2 µM | 0.18% of 91,000 active | AID 836;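 active means inhibition above the batch mean plus 3 SD and confirmed as a hit by visual image inspection, cut at about 30% in these data, passing the limit was not always enough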
The depositor's hits bear a star; ? = inconclusive; nt = no result shown. The list is not random: actives were taken first. Their share in the collection is about 1%.

SMILES	E-sel TNF inh	TNFa cytotox	VCAM1 TNFa inh	cytoskel mod
Cc1cc(NC(=O)CSc2nc3ccsc3c(=O)n2CCCC(=O)NCCc2ccccc2)no1	-1.9	nt	nt	nt
COc1ccc(OC)c(CCNC(=O)CSc2ccsc2[N+](=O)[O-])c1	76.6*	nt	nt	nt
O=C(O)CN1C(=O)C2(OCCCO2)c2ccccc21	-2.1	5.3	9.3	-8.0
Cc1c(NC(=O)c2c(F)cccc2F)c(=O)n(-c2ccccc2)n1C	30.5	-8.8	8.2	1.3
C/C(Cl)=C/Cn1c(NCCCn2ccnc2)nc2c1c(=O)[nH]c(=O)n2C	-12.8	-1.8	4.8	-20.1
N#Cc1cc2c(nc1SCC(=O)N1CCCCC1)CCCCC2	-27.6	-17.8	6.6	-2.1
CCOP(=O)(O)c1cccc(OCCOCCOc2cccc(P(=O)(O)OCC)c2)c1	30.1	nt	nt	nt
O=C(O)C1CCN(c2ccc(Cl)nn2)CC1	26.4	nt	nt	nt
CCC(C)C1C(C#N)=C(N)Oc2n[nH]c(-c3ccccc3)c21 (centres undefined)	6.0	29.4	55.9*	-11.1
COc1ccc(N2CCN(C(=O)C(C)(C)Oc3ccc(Cl)cc3)CC2)cc1	nt	78.3*	-22.4	-29.1
O=C(NNC1CC(=O)N(c2ccc(Br)cc2)C1=O)c1ccccn1 (centres undefined)	20.7	nt	nt	nt
OCCCc1nc2n(n1)C(c1cccs1)C=C(c1ccc(Br)cc1)N2 (centres undefined)	-4.6	-7.9	-16.3	-3.9
Cc1nc([N+](=O)[O-])c(Br)n1CC(=O)c1ccccc1	11.8	-6.6	6.1	nt
Cn1c(CC(=O)Nc2ccc(Cl)c(Cl)c2)nnc1SCC(=O)NCc1ccccc1	38.5	nt	nt	nt
O=C1c2cccc(OCC(=O)N3CCCc4ccccc43)c2CCN1Cc1ccc(Br)cc1	81.1*	nt	nt	nt
CN1C(=O)S/C(=C/c2ccccc2OCc2ccc(C(=O)O)cc2)C1=O	-13.2	nt	nt	nt
C[C@H](NS(=O)(=O)c1ccccc1)C(=O)OCC(=O)NC(=O)Nc1ccc2c(c1)OCCO2	-19.6	nt	nt	nt
CCC(=O)c1c[nH]c(C(=O)NCCCn2ccnc2)c1	12.0	-3.8	9.4	-8.0
CC(C)NC1CS(=O)(=O)CC1O (centres undefined)	11.6	100.0*	?	?
CCOC(=O)c1sc(NC(=O)CSc2nc3c(cc2C#N)CCC3)c(C#N)c1C	10.2	-61.4	86.4*	18.4
Cc1ccc(Cl)cc1NC1=C/C(=N\S(=O)(=O)c2cccs2)c2ccccc2C1=O	28.9	27.7	90.6*	8.9
COC(=O)c1cc(NS(=O)(=O)c2ccc(N3CCOCC3)c(N)c2)cc(C(=O)OC)c1	44.9	nt	nt	nt
O=[N+]([O-])c1ccccc1/C=C/C=N/Nc1ccc(S(=O)(=O)Nc2ccc(Cl)cc2)cc1[N+](=O)[O-]	-47.1	nt	nt	nt
O=C(CCl)Nc1cn(-c2ccccc2)nc1-c1ccccc1	34.6	nt	nt	nt
CCOC(=O)Cc1csc(SCC(=O)/C(C#N)=C(\C)N)n1	13.6	79.1*	59.2*	21.6
SMILES	E-sel TNF inh	TNFa cytotox	VCAM1 TNFa inh	cytoskel mod
Cc1ccccc1CS(=O)(=O)c1nnc([C@H](CC(C)C)NC(=O)OC(C)(C)C)o1	98.7*	-16.8	10.3	24.1
CC(NC(=O)COc1cccc(Br)c1)C(=O)O (centres undefined)	77.1*	-2.5	-12.9	43.1
COc1ccc(OC)c(S(=O)(=O)Nc2cccc(F)c2)c1	5.1	-28.7	11.1	1.9
O=C(Cn1ncc(Cl)c(Cl)c1=O)c1ccc(Cl)cc1	28.2	15.8	16.0	-0.8
Cc1ccc(C)n1-c1cccc(NC(=O)c2ccccc2)c1	92.7*	nt	nt	nt
Cc1ccccc1NC(NC(=O)c1cccs1)C(Cl)(Cl)Cl (centres undefined)	-60.6	-13.0	13.9	1.2
COC(=O)CCC(=O)Nc1nc(-c2ccccc2)cs1	61.7*	-6.6	-1.7	-9.9
Cn1c(=O)c2c(nc(SCC(=O)NC34CC5CC(CC(C5)C3)C4)n2C)n(C)c1=O	68.3*	14.3	1.0	-15.8
Cc1ccc(C(=O)N2CCC(C)CC2)cc1C	12.2	4.5	-6.4	-12.5
Cc1cc(OCC(=O)Nc2ccncc2)c(C)cc1Br	66.4*	-22.7	-3.1	15.4
COc1cc(CN2CCCC(C(=O)c3ccccc3SC)C2)cc(OC)c1 (centres undefined)	-8.7	nt	nt	nt
C=CCc1cccc(C2Nc3ccccc3C(=O)N2O)c1O (centres undefined)	62.1*	-20.5	-0.7	-27.5
Cc1csc(NC(=O)CCN2C(=O)c3ccccc3S2(=O)=O)n1	4.6	-0.5	22.5	-4.6
COc1ccc2c(c1)C(C)=CC(C)(C)N2S(=O)(=O)c1ccc(C)cc1	6.8	nt	nt	nt
Cc1ccc(C23CC4CC(CC(C(=O)OCC(=O)NC5CCS(=O)(=O)C5)(C4)C2)C3)cc1 (centres undefined)	24.6	nt	nt	nt
NS(=O)(=O)c1ccc(CCNc2ncnc3c2c(-c2ccccc2)cn3-c2ccc(F)cc2)cc1	30.6	14.2	-8.2	-9.8
CCOC(=O)c1sc(NC(=O)CSc2nc3c(cc2C#N)CCCCCC3)c(C#N)c1C	-25.2	-16.9	-13.3	3.9
CCOC(=O)CCc1nc2ccccc2[nH]c1=O	63.0*	-13.2	4.2	8.2
N#CCc1nc2c3c4c(sc3ncn2n1)CCCC4	-0.4	27.2	60.4*	-25.9
CC(=O)c1ccc(-n2c(SCC(=O)c3c[nH]c4ccccc34)nc3ccccc3c2=O)cc1	1.5	nt	nt	nt
CCc1cccc(CC)c1N(COC)C(=O)Cn1ccccc1=N	4.7	-46.7	17.1	78.6*
O=C(Oc1nsnc1N1CCOCC1)N1CCCCC1	28.5	-9.4	5.1	-0.8
C=CS(=O)(=O)c1ccc(Oc2ccc(S(=O)(=O)C=C)cc2)cc1	99.9*	nt	nt	nt
Cc1cc(NC(=O)CSc2nc(-c3cccs3)cc(C(F)(F)F)n2)no1	-13.2	21.2	52.7*	-9.9
CC1(C)NC(=O)N(CCCCOc2cccc(C(F)(F)F)c2)C1=O	-21.1	nt	nt	nt
SMILES	E-sel TNF inh	TNFa cytotox	VCAM1 TNFa inh	cytoskel mod
CC1CC1c1ccc(/C=C(\C#N)C(=O)Nc2ccc(Cl)cc2)o1 (centres undefined)	63.6*	nt	nt	nt
N#Cc1cc2c(nc1SCC(=O)N1CCCCC1)CCCC2	-5.9	19.4	52.4*	6.7
C=CCN(CC=C)S(=O)(=O)c1ccc(NC(=S)NC(=O)/C=C/c2cccc3ccccc23)cc1	67.6*	2.4	-10.4	-11.9
CCCC(C(=O)NC1CCCC1)N(CC1CCCO1)C(=O)c1snc(C(N)=O)c1N (centres undefined)	nt	-12.6	13.6	-2.4
Cc1ccc(C2(O)CN(c3ccccc3C)C3=[N+]2CCS3)cc1 (centres undefined)	63.7*	nt	nt	nt
COc1cccc(N2CC(=O)N(NC(=O)CSc3nc(C)cc(C)c3C#N)CC2=O)c1	3.1	nt	nt	nt
CCC(C)Oc1cccc(OCCCCN2C(=O)NC(C)(C)C2=O)c1 (centres undefined)	-0.4	nt	nt	100.0*
Cc1c(NC(=O)c2c(N)n(-c3ccccc3)c3nc4ccccc4nc23)c(=O)n(-c2ccccc2)n1C	76.5*	nt	nt	nt
CS(=O)(=O)N1N=C(c2ccco2)CC1c1ccc(Cl)cc1 (centres undefined)	-8.7	nt	nt	nt
CC(Sc1nc(C(C)(C)C)cc(-c2ccccc2)c1C#N)C(=O)Nc1ccccc1 (centres undefined)	-10.2	nt	nt	nt
N#Cc1c(NC(=S)NC(=O)Cc2cccs2)sc2c1CCCCC2	-37.3	-16.4	15.3	-14.8
CNC(=S)N(Cc1ccc2c(c1)OCO2)C1CC(=O)N(c2ccc(F)cc2)C1=O (centres undefined)	-5.6	12.3	-14.5	14.6
C1=C(c2ccc(-c3ccccc3)cc2)Nc2ncnn2C1c1ccco1 (centres undefined)	64.5*	0.8	-2.2	1.6
CCOC(=O)C1C(c2cc(OC)c(O)c(OC)c2)NC(=S)NC1(O)C(F)(F)F (centres undefined)	72.0*	nt	nt	nt
CC(C)(C)C1=CC(=O)C(=O)C(C(C)(C)C)=C1	89.0*	nt	nt	nt

Screens deposited in PubChem BioAssay by Columbia University Molecular Screening Center.
